In the library only some 3.7% were active in any assay of this set; here they are far more common.
MITF act = activators of MITF-driven TRPM1 promoter activity in SK-MEL-5 cells; SK-MEL-5 TRPM1-promoter luciferase, 24 h; % of positive control, neutral wells = 0; activation, % at 12.5 µM; 300,000 tested, 0.75% active;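 active = mean activation of at least 80% with every replicate also reaching 80%; inconclusive = mean reaches 80% but some replicate falls short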;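 also: 0% = neutral control wells and 100% = parthenolide positive control wells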
Ecoli rRNA inh = selective bacterial rRNA inhibition in E. coli | AID 720706 | 350,000 tested, 1.6% active | GFP signal change (wild-type ribosome), % (no concentration beside the values) | E. coli WT GFP vs humanized-ribosome RFP mutants, fluorescence, 24 h; stronger effect = lower value; DMSO median 0, no signal -100;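 active = significant combined selectivity score with lowered wild-type GFP, culture density cut under 30%, mutant RFP and density less affected; inactive = any of these conditions unmet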
Wnt act = activates Wnt/beta-catenin signaling in a reporter cell assay; activator, plate reader; activation, % at 9.35 µM; 300,000 tested, 1.2% active; AID 743398; in the data active = activation above about 30%, passing the limit was not always enough; inconclusive = no clear call, values can overlap the other calls;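 also: 0% = neutral control wells and 100% = positive control wells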
MLL AF4-AF9 inh = MLL-AF4/AF9 protein interaction inhibition. AlphaScreen, biotin-AF4 peptide binding to FLAG-AF9. inhibition, % at 10 µM. 350,000 tested, 0.47% active. AID 651704;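 active = every replicate reaching a set inhibition limit, whatever the replicate mean, cut at about 25% in these data; inconclusive = mean inhibition reaches that limit but some replicates miss it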;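 also: 0% = plate neutral control median and 100% = total signal loss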
Target sequence (P42568 whole entry, looked up): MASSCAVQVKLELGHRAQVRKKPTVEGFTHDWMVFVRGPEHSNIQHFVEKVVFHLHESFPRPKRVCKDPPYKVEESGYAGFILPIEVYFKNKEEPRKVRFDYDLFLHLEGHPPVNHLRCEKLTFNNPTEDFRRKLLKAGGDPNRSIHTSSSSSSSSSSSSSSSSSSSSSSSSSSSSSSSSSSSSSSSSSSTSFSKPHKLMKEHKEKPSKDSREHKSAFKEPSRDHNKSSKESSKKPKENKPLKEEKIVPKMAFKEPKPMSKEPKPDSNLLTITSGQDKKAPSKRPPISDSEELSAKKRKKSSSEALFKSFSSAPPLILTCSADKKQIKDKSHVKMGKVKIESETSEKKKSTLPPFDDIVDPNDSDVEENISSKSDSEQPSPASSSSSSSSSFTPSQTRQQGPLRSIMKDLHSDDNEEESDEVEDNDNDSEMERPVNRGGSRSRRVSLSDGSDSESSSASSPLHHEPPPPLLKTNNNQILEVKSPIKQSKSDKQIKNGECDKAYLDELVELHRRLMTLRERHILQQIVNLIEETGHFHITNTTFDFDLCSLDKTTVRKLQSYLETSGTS
esBAF inh = inhibitors of esBAF chromatin remodeling in mouse ES cells; Bmi1-luciferase knock-in reporter, 24 h; 100% = twice the neutral-well signal; reporter increase, % at 12.5 µM; 350,000 tested, 2% active; in the data active = activation above about 40%; inconclusive = no clear call, values can overlap the other calls;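 also: 0% = median of the plate's neutral control wells and 100% = double that signal; a rise in the Bmi1 reporter signal indicates esBAF inhibition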
Numbers without * were called inactive; ? = inconclusive; nt = no result given.

SMILES | MITF act | Ecoli rRNA inh | Wnt act | MLL AF4-AF9 inh | esBAF inh
O=C1C(=Cc2cccc(Cl)c2)Cc2ccccc21 | nt | 5 | 1 | 2 | nt
Cc1c(O)c(=O)n(-c2ccccc2)n1C | 7 | -16* | 7 | -2 | -3
O=C(/C=C(\Nc1cccc(Cl)c1F)c1ccccc1)c1ccccc1 | nt | 6 | 47* | nt | nt
Cc1ccc(NC2=CC(=O)C(=O)c3ccccc32)cc1 | -94 | nt | 73* | nt | 40
CC1=C(C(=O)OCc2ccccc2)C(c2ccccc2)NC(=O)N1CCCC(=O)O (stereo not drawn) | 1 | -10 | 0 | -1 | 2
COc1ccc(Cl)cc1C(=O)Nc1ccc2c(c1)OCCO2 | 48 | 3 | 10 | 2 | ?
Cc1cc(C)c(S(=O)(=O)N2CCOC2CNC(=O)C(=O)NCCCn2ccnc2)c(C)c1 (stereo not drawn) | 2 | 5 | 6 | -2 | nt
COC(=O)c1sccc1NC(=O)CC1C(=O)NCCN1C(=O)Nc1ccc(OCc2ccccc2)cc1 (stereo not drawn) | 0 | -7 | 7 | -3 | -7
O=C(Nc1ccc(Cl)cc1)c1ccc(CN2CCc3ccccc3C2)cc1 | 3 | -4 | 5 | -4 | 49*
CC1(C(=O)NS(=O)(=O)c2cccc(Cl)c2)CCN1C(=O)CC1CCCC1 (stereo not drawn) | nt | 4 | -3 | -1 | 2
O=C(NNC(=S)Nc1ccccc1)c1cccc(Br)c1 | 11 | nt | nt | nt | 47*
O=C(Nc1ccccc1)c1cc(C2CCCN(C(=O)CCc3ccccc3)C2)on1 (stereo not drawn) | nt | -10 | 17 | -2 | 64*
COc1ccc(NC(=O)N(C)C[C@H]2Oc3c(NS(=O)(=O)c4ccc(Cl)cc4)cccc3C(=O)N([C@H](C)CO)C[C@H]2C)cc1 | nt | -3 | nt | 6 | 6
CCOc1ccc(C(=O)Nc2ncccc2Cl)cc1 | 73 | 5 | nt | -2 | 66*
C[C@H]1CN([C@@H](C)CO)C(=O)c2ccccc2-c2ccccc2CO[C@H]1CN(C)C(=O)Nc1ccc(F)cc1 | nt | -1 | nt | -12 | -4
CCCc1cc(C(=O)NC2CCCCC2)no1 | 66 | 1 | 33* | -7 | 43*
COc1ccc(NC(=O)CN2CCN(c3ccccc3C)CC2)cc1 | 7 | -31* | -2 | -2 | 3
Oc1cccc(Nc2nc(O)c(/C=C3\C=Nc4ccccc43)s2)c1 | 47 | -55 | 35* | 13 | 59*
C[C@H](CO)N1C[C@H](C)[C@H](CN(C)C(=O)C2CC2)Oc2cc(C#CC(C)(C)O)ccc2S1(=O)=O | nt | 1 | nt | nt | nt
Nc1ncncc1-c1ccccc1Cl | 4 | -5 | 0 | -2 | nt
C=CCn1c(O)c(N=NC(=S)Nc2ccccc2F)c2ccccc21 | -8 | -21* | -5 | 5 | nt
O=C(Nc1ccc(F)c(Cl)c1)c1cc(C2CCCCN2C(=O)C2CC2)on1 (stereo not drawn) | nt | -7 | -4 | -8 | 5
O=C(Nc1ccc(F)cc1)Nc1ccccc1F | 55 | 7 | -5 | -2 | 74*
Cc1ccc(/C=c2/sc3n(c2=O)CCCN=3)o1 | nt | nt | nt | nt | 53*
CN(C)c1ccc(C(=O)Nc2cccc(S(=O)(=O)NC3=NCCCCC3)c2)cc1 | 9 | -2 | -3 | 0 | 62*
SMILES | MITF act | Ecoli rRNA inh | Wnt act | MLL AF4-AF9 inh | esBAF inh
C=CCSc1cc(C)nc2c(-c3ccc(Cl)cc3)c(C)nn12 | 23 | -51 | -7 | -3 | -7
O=C1/C(=C/c2ccc(O)c(O)c2)Oc2cc(O)ccc21 | 79 | -17 | 6 | 3 | 28
CCCOc1ccc(/C(O)=C2/C(=O)C(=O)N(CCN(C)C)C2c2ccco2)cc1 (stereo not drawn) | 19 | nt | nt | nt | 2
C[C@@H]1CCCCO[C@H](CN(C)C(=O)Nc2ccc3c(c2)OCO3)[C@H](C)CN([C@@H](C)CO)C(=O)c2cc(NC(=O)CCC(F)(F)F)ccc2O1 | nt | -3 | nt | 4 | 3
Cn1nc(C(C)(C)C)cc1NC(=O)Nc1cc(Cl)cc(Cl)c1 | nt | -20* | -2 | 1 | nt
C[C@@H]1CCCCO[C@H](CN(C)S(=O)(=O)c2cccs2)[C@@H](C)CN([C@@H](C)CO)C(=O)c2cc(NC(=O)c3ccncc3)ccc2O1 | nt | -3 | nt | 1 | -3
O=C(Cn1c2[n+](c3ccc(C(F)(F)F)cc31)CCCCC2)Nc1ccccc1 | -7 | -24 | 1 | 3 | nt
O=C(CN1CCN(C(=O)c2cccc(S(=O)(=O)N3CCCC3)c2)CC1)Nc1cccc(F)c1 | -1 | 6 | -2 | 1 | -4
CN(CC(=O)Nc1ccccc1Cl)C(=O)COC(=O)CN1C(=O)NC2(CCCC2)C1=O | -7 | 2 | -1 | 2 | 4
CNC(C)C#Cc1ccc2c(=O)c3ccccc3oc2c1 (stereo not drawn) | 71 | 13 | 38* | 5 | 51*

From PubChem BioAssay
